Screening results (PubChem)
The entries come from a sample that favours hits as a whole.
Artemis inh = inhibitors of human Artemis endonuclease activity. Q96SD1. recombinant Artemis, quenched FAM hairpin cleavage fluorescence. 30,000 tested, 0.78% active. inhibition, % at 10 µM;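 active means at 10 µM dose, at least 30% inhibition, measured as corrected fluorescence normalized to stimulator and neutral control wells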
Target sequence (Q96SD1 whole entry, looked up): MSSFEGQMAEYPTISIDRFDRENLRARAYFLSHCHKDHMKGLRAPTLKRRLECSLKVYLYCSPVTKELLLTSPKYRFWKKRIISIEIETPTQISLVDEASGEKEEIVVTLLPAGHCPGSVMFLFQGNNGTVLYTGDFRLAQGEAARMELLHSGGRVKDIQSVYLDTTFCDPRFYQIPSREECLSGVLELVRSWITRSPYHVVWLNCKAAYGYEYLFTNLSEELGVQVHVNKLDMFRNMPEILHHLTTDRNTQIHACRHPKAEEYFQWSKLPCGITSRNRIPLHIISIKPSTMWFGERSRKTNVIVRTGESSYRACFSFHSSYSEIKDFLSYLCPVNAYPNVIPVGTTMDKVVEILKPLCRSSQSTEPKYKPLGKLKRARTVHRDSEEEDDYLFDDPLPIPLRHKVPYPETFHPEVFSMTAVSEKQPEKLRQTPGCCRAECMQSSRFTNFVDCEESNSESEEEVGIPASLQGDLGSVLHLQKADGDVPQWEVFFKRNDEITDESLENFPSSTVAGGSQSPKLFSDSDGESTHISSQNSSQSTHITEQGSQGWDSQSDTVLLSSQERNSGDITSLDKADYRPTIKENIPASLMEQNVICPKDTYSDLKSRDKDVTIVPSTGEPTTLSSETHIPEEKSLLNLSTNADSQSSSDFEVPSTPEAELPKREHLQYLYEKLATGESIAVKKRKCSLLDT
The depositor's hits bear a star.

SMILES	Artemis inh
Cc1cc(/C=N/n2cnnc2)c(C)n1-c1ccccc1	-4
CCN(CC)S(=O)(=O)c1cc(Br)c(C)cc1OC	-5
O=C(N/N=C/c1ccc(-c2ccc(S(=O)(=O)Nc3ncccn3)cc2)o1)c1cc2ccccc2cc1O	33*
CC1CCc2nc(NC(=O)CN3CCOCC3)sc2C1 (stereo unspecified)	7
CCN1CCCC1CNS(=O)(=O)c1ccc(C(=O)Nc2ccccc2)cc1 (stereo unspecified)	2
CCC(=O)Nc1ccc(C(=O)Nc2ccc3c(c2)OCO3)cc1	36*
COC(=O)C1=C(N)Oc2cc(C)n(CC3CCCO3)c(=O)c2C1c1ccc(Cl)cc1 (stereo unspecified)	-2
CN1C(=O)/C(=C/c2ccccc2OCc2cccc(F)c2)NC1=S	-4
c1ccc(-c2ccc(C3=Nn4c(Cn5nnc6ccccc65)nnc4SC3)cc2)cc1	33*
COc1ccc(NC(=O)c2cccs2)cc1	-5
CCOP(=O)(OCC)C(C#N)=C1SCN(c2ccccc2)CS1	8
COc1cccc(C(C(=O)NC2CCCC2)N(Cc2ccc(C)cc2)C(=O)c2ccco2)c1OC (stereo unspecified)	-4
COc1ccc2[nH]c3c(NCCN(C(C)C)C(C)C)ncnc3c2c1	-9
CCOc1cc(NC(=O)c2ccccn2)c(OCC)cc1NC(=O)CC(C)C	3
COC(=O)c1cc(C#N)c(NCc2ccccc2)nc1C	4
COc1ccc(O)c(/C=N/Nc2nc(Nc3ccccc3)nc(-n3nc(C)cc3C)n2)c1	102*
COc1ccc(-n2c(SCC#N)nc3ccccc3c2=O)cc1	0
Cc1c(NC(=O)C(C)Sc2n[nH]c(N)n2)c(=O)n(-c2ccccc2)n1C (stereo unspecified)	-7
Cc1nnc(-c2ccccc2)c(=O)n1/N=C/c1c(O)ccc2ccccc12	47*
CCOC(=O)c1c(C)[nH]c(C=Nc2ccc(OC)cc2)c1O	10
Cn1c(=O)[nH]c(=O)c2c1nc(Br)n2CC(O)c1ccccc1 (stereo unspecified)	0
CCOC(=O)c1ccc(NC(=O)CNS(=O)(=O)c2ccccc2)cc1	0
Clc1ccc(CSc2cc3c(nn2)-c2ccccc2CC3)cc1	5
Cc1cc(Cl)ccc1NC(=S)NCc1cccs1	-7
CCCc1cc2c(cc1NC(=O)c1ccccc1C)OCO2	2
SMILES	Artemis inh
COc1c(N)c2ccccc2[nH]c1=O	-1
CCC(=O)Nc1ccc2oc(-c3ccccc3Br)nc2c1	-3
COc1ccc(/C=N\NS(=O)(=O)c2ccc(Cl)cc2)cc1COc1ccccc1[N+](=O)[O-]	17
O=C1NC(=O)/C(=C\c2ccccc2Oc2ccc(F)c(F)c2)S1	34*
Cc1oc2c(c1C(=O)c1ccc(Cl)cc1)C(=O)C(=O)c1ccccc1-2	50*
COc1ccc(OC)c(NC(=O)CSC2=NCCS2)c1	-10
CCOC(=O)N1CCN(c2ccc(C(=O)c3ccccc3)cc2F)CC1	0
c1ccc2c(c1)OCC(c1csc3ncnc(N4CCCC4)c13)O2 (stereo unspecified)	4
COc1ccc(CCN(C(=O)c2cccc(F)c2)C2CC(=O)N(c3ccc(OC)cc3)C2=O)cc1 (stereo unspecified)	-1
CN(C)c1ccc(/C=C/C=C2/SC(=S)N(c3ccccc3)C2=O)cc1	9
CCSC1=N/C(=C\c2ccc3c(c2)OCO3)C(=O)S1	5
CCOC(=O)c1cc(S(=O)(=O)N2CCN(C(=O)OCC)CC2)cn1C	2
CC(C)CC(C(=O)Nc1oc(-c2ccco2)c(-c2ccco2)c1C#N)N1C(=O)c2ccccc2C1=O (stereo unspecified)	21
Cc1cccc(NC(=O)c2ccc3ccccc3n2)c1C	-2
CC1(C)Cc2c(ccc3ccccc23)C(NNC(=O)c2cccnc2)=N1	-1
CCC1CCCCN1S(=O)(=O)c1ccc(C(=O)Nc2nnc(-c3ccccc3Cl)o2)cc1 (stereo unspecified)	36*
Cc1[nH]n(-c2ccccc2)c(=O)c1C(C[N+](=O)[O-])c1ccc(Br)cc1 (stereo unspecified)	34*
CCOC(=O)CC(=O)Nc1ccc(Br)cc1C(=O)O	-3
Cc1sc2nc(SCC(=O)N(CCO)CCO)n(C3CCCCC3)c(=O)c2c1C	2
C=CCSc1nnc(-c2ccccc2N=Cc2c(C)[nH]n(-c3ccccc3)c2=O)c(=O)[nH]1	-2
N=c1c(C(=O)NCc2ccco2)cc2c(=O)n3ccccc3nc2n1Cc1ccccc1	23
Cc1cccc(C(=O)N2CCN(c3ccc([N+](=O)[O-])c(N4CCOCC4)c3)CC2)c1	2
Cc1nn(-c2ccc(F)cc2)c2sc(C(=O)N3CCCCCC3)cc12	6
NC(=O)c1cc2cc(Br)ccc2oc1=NCc1ccccc1	1
COc1cc2c(C#N)c(N3CCN(c4ccccc4OC)CC3)nc(N)c2c(N)n1	45*
COc1ccc(S(=O)(=O)NCC(=O)N(CC(=O)NCC2CCCO2)c2c(C)cccc2C)cc1 (stereo unspecified)	7
O=C(Nc1cccnc1)c1cnn2c(C(F)F)cc(C3CC3)nc12	-4
CCSC1=N/C(=C\c2ccc(-c3ccccc3[N+](=O)[O-])o2)C(=O)S1	34*
COc1ccc(Cl)c(N2CCN(CCCNC(=O)Nc3ccc(C)cc3)CC2)c1	0
CC(=O)N(CCCCN1C(=O)c2ccccc2C1=O)c1ccc(C)cc1	5
